The entries come from a sample that favours hits as a whole.
KDM5B inh – inhibitors of human KDM5B histone demethylase. hit rate 2.6% among 220,000. Potency, µM (series often up to 57.7 µM), usual class: inhibitors. KDM5B demethylase, FDH-coupled NADH fluorescence (FDH is formaldehyde dehydrogenase). AID 1347165; active = well fitted inhibition curve with a large enough effect; note: 0% is about no effect; nearly all actives have a fitted effect of over 70% in size
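KDM5BΔAP (200 nM final) in 50 mM HEPES pH 7.5, 0.01% Tween-20 was preincubated 10 min at RT with compound over a concentration range. Substrate mix (H3K4me3 12.5 µM, α-KG 25 µM, Fe²⁺, ascorbate, NAD⁺, FDH) was added, and NADH fluorescence change over 30 min gave dose-response curves.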
* = called active by the depositor. Potency is the fitted concentration of half-maximal effect.

Screening CC(C)(CC(=O)O)CC(=O)N1C[C@@H]2C[C@H](C1)c1ccc(-c3cc4ccccc4s3)c(=O)n1C2 returned KDM5B inh inactive.
CCCN(C)C(=O)c1nn(CCC)c(=O)c2ccccc12 was read as KDM5B inh inactive.
`COc1ccccc1CNC(=O)[C@H]1CN(C(C)C)C[C@H]1C(=O)O` gave KDM5B inh inactive.
Screening CCOc1ccccc1NS(=O)(=O)c1ccc(C(C)C)cc1 returned KDM5B inh inactive.
`CC(=O)Nc1ccc(C2(C(=O)N3CCN(c4ccccc4)CC3)CCCCC2)cc1` gave KDM5B inh inactive.
Screening Cc1nn2c(c1-c1ccccc1Oc1ccccc1)N(Cc1ccc(C(=O)O)cc1)CCC2 returned KDM5B inh 35µM*.
Screening N#Cc1cccc(-c2cn3c(n2)N(C(=O)C2CCC2)CCC3)c1 returned KDM5B inh 22µM*.
`CCOc1ccc(NC(=O)c2nc(-c3ccccc3)n(-c3ccc(F)cc3)n2)cc1` gave KDM5B inh inactive.
For Cc1ncc(C(=O)N2CCC3(CC(=O)NC3=O)C2)c(-c2ccccc2)n1 (centres undefined) the results were KDM5B inh inactive.
Cn1c(C(=O)NCCN2CCOCC2)nc2nc(-c3ccccc3)c(Cl)cc21 was read as KDM5B inh 35µM*.
Screening COCc1nc(-c2ccc3c(c2)OCCCO3)cs1 returned KDM5B inh inactive.
Screening c1ccc(Nc2cc3c(cn2)CN(Cc2ncc[nH]2)CCN3)cc1 returned KDM5B inh inactive.
`CNC(=O)CSc1nc(C)nc2sc3c(c12)CCCC3` gave KDM5B inh inactive.
`Cc1noc(C)c1-c1cc2c(cc(C)n2CCN(C)C)c(-c2ccsc2)n1` gave KDM5B inh 32µM*.
For CC1(C(=O)NCCc2ccccc2)CCCCC(=O)N1 (centres undefined) the results were KDM5B inh inactive.
Screening COc1ccc(NC(=O)Cn2ccn3nc4c(c3c2=O)CCCCC4)cc1Cl returned KDM5B inh 28µM*.
Cc1nn2c(c1-c1ccccc1OCc1ccccc1)N(Cc1nccn1C)CCC2 was read as KDM5B inh inactive.
Screening COc1ccc(C(=O)N2CCC3(CC2)NCCc2c3[nH]c3ccccc23)c(OC)c1 returned KDM5B inh inactive.
Screening O=[S+]1([O-])NC2(CCN(Cc3ccccn3)CC2)COc2ccccc21 returned KDM5B inh inactive.
`Cc1ccc(OCc2nnc3sc(-c4cccc(N(C)C)c4)nn23)cc1` gave KDM5B inh inactive.
`CCOCCCNC(=O)C(NC(=O)C1CCC(C)CC1)C(C)CC` (centres undefined) gave KDM5B inh inactive.
Screening CCn1c(=O)c2ccnn2c2ccc(C(=O)NCCc3cccnc3)cc21 returned KDM5B inh 32µM*.
For N#C/C(=C\Nc1ccc(C(N)=O)cc1)c1nc(C2CC2)cs1 the results were KDM5B inh inactive.
For COc1ccc(Cl)cc1-c1ccc2c(c1)C(=O)N1CCN(C(=O)CC(C)(C)C)C[C@@H]1C(=O)N2 the results were KDM5B inh inactive.
Cc1ccc(S(C)(=O)=O)cc1C(=O)Nc1ccccc1N1CCOCC1 was read as KDM5B inh inactive.
For Cc1nnc(NC(=O)c2cc(-c3ccccc3)nc3ccccc23)s1 the results were KDM5B inh inactive.
For CCCCn1c(Br)nc2c(=O)n(C)c(=O)n(C)c21 the results were KDM5B inh inactive.
CC1(C)CC(=O)C2=C(C1)Nc1[nH]n(-c3ccccc3)c(=O)c1C2c1ccccc1F (centres undefined) was read as KDM5B inh inactive.
For COc1ccc(CN2CCC3(C2)NC(=O)c2ccccc2O3)cc1 (centres undefined) the results were KDM5B inh inactive.
`CCCCCCn1c(N2CCN(Cc3c(Cl)cccc3Cl)CC2)nc2c1c(=O)[nH]c(=O)n2C` gave KDM5B inh inactive.
`COc1ccc(-c2[nH]nc3ncc(-c4ccccc4O)nc23)c(C)c1` gave KDM5B inh inactive.
Screening N#Cc1c(N)n[nH]c1CCCNC(=O)C1c2ccccc2Oc2ccccc21 returned KDM5B inh inactive.
For O=C(NC1CCCc2c1[nH]c1ccccc21)c1n[nH]c2c1CCCC2 (centres undefined) the results were KDM5B inh 14µM*.
Cc1cc(OCC(=O)N2CCC(c3nc4ccccc4o3)CC2)ccc1C(C)C was read as KDM5B inh inactive.
Screening CCCCn1nc(C(=O)Nc2ccc(Cl)cc2)c2ccccc2c1=O returned KDM5B inh inactive.
For Cc1cc(=O)n(CC(=O)Nc2ccc(Cl)cc2F)c(N(C)Cc2ccccc2)n1 the results were KDM5B inh inactive.
Screening CNC(C(=O)OC)c1ccc(Cl)c(Cl)c1 (centres undefined) returned KDM5B inh inactive.
COc1cc2c(cc1OC)-c1c(c(C(=O)N3CCCC3)nn1-c1ccccc1Cl)C2 was read as KDM5B inh inactive.
CN(C)C(=O)C(Sc1nnc(-c2ccc(Cl)cc2)n1N)c1ccccc1 (centres undefined) was read as KDM5B inh inactive.
`CCOc1cc(/C=N/O)ccc1OCc1ccc(Cl)cc1` gave KDM5B inh inactive.
Cc1ccc2nc(C3=C(O)CN(c4cc(Cl)cc(Cl)c4)C3=N)[nH]c2c1 was read as KDM5B inh inactive.
For Clc1ccc(COc2ccccc2CNCc2cccnc2)c(Cl)c1 the results were KDM5B inh inactive.
`CN(C)c1ccc(-c2nnnn2[C@H]2CO[C@H]3[C@@H]2OC[C@H]3OC(=O)Nc2cccc(C#N)c2)cc1` gave KDM5B inh 35µM*.
COc1ccc(-c2nn(-c3ccccc3)cc2CN2CCN(C)CC2)c(F)c1 was read as KDM5B inh inactive.
Screening O=C(O)C1CCN(C(=O)c2ccoc2)CC1 returned KDM5B inh inactive.
Cc1noc(C)c1-c1cc2c(c(-c3cnn(C)c3)c1)C(=O)N(C)C2 was read as KDM5B inh 40µM*.
Cc1c(NC(=O)c2ccc([N+](=O)[O-])cc2)cccc1-c1nc2ccccc2o1 was read as KDM5B inh inactive.
O=C(O)CNC(=O)Cn1ccc2ccc(OCc3ccccc3)cc21 was read as KDM5B inh inactive.
`Cc1ccc(-c2ccc3ncn(Cc4ccccn4)c(=O)c3n2)c(C)c1` gave KDM5B inh 32µM*.
`COc1ccc(OC)c(S(=O)(=O)N2CCN(c3cccc(C)c3C)CC2)c1` gave KDM5B inh inactive.
`O=C(NCc1ccc(Cl)cc1)c1ccc2oc(=O)n(Cc3ccccc3)c2c1` gave KDM5B inh inactive.
O=C(NCc1ccc2c(c1)OCCO2)N1CCN(S(=O)(=O)c2ccccc2)CC1 was read as KDM5B inh inactive.
Screening COc1ccc(-n2cc(CN3CCN(C)C(C)C3)c(-c3cccc(F)c3)n2)cc1 (centres undefined) returned KDM5B inh 25µM*.
For CCCn1c(=O)n(CCC(=O)NC2(c3noc(C)n3)CCCCC2)c2ccccc21 the results were KDM5B inh inactive.
For CC(C)c1ccc(-c2csc(NC(=O)Cn3ncc4ccccc4c3=O)n2)cc1 the results were KDM5B inh inactive.

Bioassay records (PubChem)
